The list is not random: actives were taken first. Their share in the collection is about 1.4%.
Pin1 inh: inhibitors of human Pin1; Pin1 FP peptide displacement, HiFluor488, 10 min; Potency, µM (highest dose often 115 µM), without a hit: top-dose activity, negative = inhibition, usual class: inhibitors; 390,000 tested, 0.009% active; active = well fitted inhibition curve with a large enough effect in the polarisation, with a control signal flat, not every such curve was filed as active; inconclusive = small, poorly fitted or top-dose-only effect, or effect the other way, or a change in a side signal; inactive = no such curve, though single readings can be large or run the other way; the % refers to the polarisation; also: potency is read from the fitted curve at half-maximal effect; % is scaled to controls: 0 for no effect and ±100 for the full control effect
Target sequence (Q13526 whole entry, looked up): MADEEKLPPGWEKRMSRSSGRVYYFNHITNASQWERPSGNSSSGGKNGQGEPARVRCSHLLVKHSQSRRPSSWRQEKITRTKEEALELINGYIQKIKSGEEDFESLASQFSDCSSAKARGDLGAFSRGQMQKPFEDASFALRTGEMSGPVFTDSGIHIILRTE
Akt phos inh: blocks phosphorylation of Akt; Neuro2A IGF-stimulated pAkt S473 HTRF, 20 min; stronger effect = lower value; activity change, % for hits at 50 µM; 360,000 tested, 0.32% active; AID 651550; in the data active = activity change below about -80%; inconclusive = mostly about -51% to -80%; also: % is scaled to controls: 0 for no effect and ±100 for the full control effect
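Neuro2A cells in DMEM with 0.5% FBS, overnight at 37 deg C, given compound at single 50 µM final, then IGF (6 nM final) for 20 min at 37 deg C. Lysed; phospho-Akt Ser473 by HTRF after 24 h, 665/615 ratio.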
N370S GC: inhibits or activates N370S mutant glucocerebrosidase. P04062. N370S GC spleen homogenate, 4MU-glucoside fluorescence. Potency, µM (doses to about 59.4 µM), for inactives: at the highest dose activity change, negative = inhibition, usual class: inhibitors. 330,000 tested, 0.092% active. AID 2101;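 also: potency is read from the fitted curve at half-maximal effect; 0% = full enzyme activity and -100% = no enzyme basal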
AT treatment: potential ataxia-telangiectasia treatments restoring KAP-1 phosphorylation | F2112 A-T fibroblasts, KAP-1 phosphorylation AlphaLISA; neocarzinostatin DNA damage 30 min before lysis | AID 485349 | Potency, µM (series often up to 57.5 µM), inactives show at the top dose activation, most hits filed as activators | 320,000 tested, 0.19% active; also: potency is read from the fitted curve at half-maximal effect; % of control where 0% means no effect; nearly all actives have a fitted effect of over 45% in size
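ATM-like activity read as KAP-1 phosphorylation via AlphaLISA donor/acceptor antibody pairs after lysis and 6 hr at 25C. Cells were ATM-null patient fibroblasts (F2112, hTERT), dosed 60 min, then exposed to the DSB inducer NCS for 30 min.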
TrxR1 substrate: substrates of rat thioredoxin reductase 1 | O89049 | purified TrxR1 substrate turnover, NADPH consumption readout | Potency, µM (titrated, usually from 114 µM), without a hit: at the highest dose activity change, negative = substrate turnover | 390,000 tested, 0.01% active; also: potency is read from the fitted curve at half-maximal effect; % is scaled to controls: 0 for no effect and ±100 for the full control effect; nearly all actives have a fitted effect of over 50% in size
Target sequence (O89049 whole entry, looked up): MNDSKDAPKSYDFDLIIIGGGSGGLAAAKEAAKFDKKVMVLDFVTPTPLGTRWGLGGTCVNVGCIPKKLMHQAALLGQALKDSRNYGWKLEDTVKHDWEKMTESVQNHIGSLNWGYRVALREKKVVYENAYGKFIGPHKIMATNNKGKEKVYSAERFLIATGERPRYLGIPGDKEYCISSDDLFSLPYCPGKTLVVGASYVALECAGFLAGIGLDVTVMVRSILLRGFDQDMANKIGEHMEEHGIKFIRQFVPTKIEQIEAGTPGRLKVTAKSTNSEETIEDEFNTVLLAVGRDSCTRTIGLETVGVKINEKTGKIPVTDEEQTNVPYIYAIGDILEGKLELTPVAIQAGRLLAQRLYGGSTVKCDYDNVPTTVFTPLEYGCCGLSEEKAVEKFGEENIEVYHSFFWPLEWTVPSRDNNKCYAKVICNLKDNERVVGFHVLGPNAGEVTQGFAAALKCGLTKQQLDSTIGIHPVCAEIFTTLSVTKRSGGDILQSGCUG
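Rat TrxR1, dispensed at 90 nM, was prereduced with 400 uM NADPH (final) for 5 min at ~22 deg C, then incubated with compound 15 min before 400 uM selenite. A first-read NADPH fluorescence drop versus no-compound background flagged substrates.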
rTrxR1 inhibitor: inhibitors of rat thioredoxin reductase 1; AID 588453; 390,000 tested, 1% active; Potency, µM (series often up to 114 µM), inactives show at the highest dose activity change, negative = inhibition, actives largely listed as inhibitors; recombinant rTrxR1, NADPH fluorescence consumption, selenite substrate; O89049; also: potency is read from the fitted curve at half-maximal effect; % is scaled to controls: 0 for no effect and ±100 for the full control effect; nearly all actives have a fitted effect of over 65% in size
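Rat TrxR1 (90 nM in the dispensed reagent) was pre-reduced with 400 uM NADPH for 5 min at room temperature, then incubated with compound for 15 min. After 400 uM selenite was added, NADPH fluorescence (Ex 340/Em 450 nm) was followed for 8 min.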
An asterisk follows results filed as active; i = inactive; ? = inconclusive; . = not tested or not shown; [ ] = another dose, or the depositor's remark. Unless noted, calls follow the shape of the dose curve; as a rule, active = well fitted curve in the direction sought with a large enough effect; inconclusive = small, poorly fitted or top-dose-only effect, or another doubt; inactive = no such curve, though single readings can be large; an effect the other way counts as inactive or inconclusive.

SMILES | Pin1 inh | Akt phos inh | N370S GC | AT treatment | TrxR1 substrate | rTrxR1 inhibitor
C#CC(=O)N(c1ccc(OC)cc1OC)C(C(=O)NC1CCCC1)c1cccs1 (stereo not given) | -16% | i | 1% | 4% | 16%[57.1 µM] | ?
C=CCN1C=C2C(=O)C(C)(OC(=O)C3CCCC3)C(=O)C(c3ccccc3)=C2C=C1CCCC(=O)OC (stereo not given) | ? | i | -2%[12.8 µM] | -16% | 3% | 79µM*
CCN(CC(=O)Nc1cc(Cl)ccc1C)C(=O)COc1ccccc1F | 0% | i | 8% | 1% | -3% | 15%[57.1 µM]
CCOc1ccc(C(=O)N2CCCCCC2)cc1 | -2% | i | -7% | 9% | 7%[57.1 µM] | 13%[57.1 µM]
COc1ccc(NC(=O)c2oc3ccccc3c2NC(=O)C23CC4CC(CC(C4)C2)C3)cc1 | -3% | . | . | . | -7% | 6%
CCOC(=O)Nc1ccc2c(c1)N(C(=O)CCN1CCOCC1)c1ccccc1S2 | -7% | i | -6% | -5% | -2% | 16%
CC(=O)N1CCCc2cc(S(=O)(=O)N3CCC(C(=O)N(Cc4ccccc4)C(C)C)CC3)ccc21 | -9% | . | . | . | 6%[57.1 µM] | 26%[57.1 µM]
CC(C)C1Nc2ccc(S(N)(=O)=O)cc2C2C=CCC21 (stereo not given) | ? | i | -14% | -7% | -7%[57.1 µM] | ?
COc1cc(OC)c(/C=C/c2ccc3ccccc3[n+]2C)c(OC)c1 | . | . | . | . | -14% | 17%
CN(C)c1ccc(/C=C2\C=Cc3ccccc32)cc1F | . | . | . | . | -4% | -2%
C[N+]1(CC(=O)c2c3ccccc3cc3ccccc23)CCOCC1 | . | . | . | . | 5%[0.0914 µM] | 6%
Oc1cc(CNCc2ccccc2)c(O)cc1CNCc1ccccc1 | ? | i | . | . | -10% | 79µM*
CC(C)c1nc2sc3c(SCC(=O)NCc4ccco4)ncnc3c2c2c1CCC2 | 5% | -95%* | 6% | . | ? | ?
COc1cc(Cl)c(S(=O)(=O)N2CCCC2)cc1Cl | 11% | i | 3% | 1% | 1% | 26%
Cc1ccc2[nH]c(=O)c(CN(Cc3cccnc3)Cc3nnnn3CCN3CCOCC3)cc2c1 | -3% | i | 4% | -4% | 10% | 11µM*
c1ccc(-n2c3ccccc3c3ccccc32)cc1 | 3% | i | 2% | 25µM* | -6% | -18%
Cc1ccc(C(=O)CSc2nnc(-c3ccco3)n2Cc2ccccc2)cc1 | 6% | -109%* | 16% | 3% | -2% | ?
Cc1ccc(C)c(S(=O)(=O)ON2C(=O)c3ccccc3C2=O)c1 | 1% | i | 6% | 0% | 24% | 3.2µM*
O=C(CSc1nc2scc(-c3ccco3)c2c(=O)n1-c1ccccc1)N1CCOCC1 | 15% | i | 1% | 2% | 10%[0.457 µM] | -31%
COC(=O)c1sccc1NC(=O)c1cc(-c2ccc(C)cc2C)nc2ccccc12 | 2% | -117%* | 0% | 7% | -7%[57.1 µM] | 13%[57.1 µM]
Cc1cc(C(=O)N/N=C/c2ccco2)n[nH]1 | 0% | i | -6% | -12% | -4%[57.1 µM] | -5%[57.1 µM]
O=C(c1cnccn1)N1CCC2(CCN(Cc3nccs3)CC2)CC1 | . | . | -8% | . | . | .
O=C(NNS(=O)(=O)c1ccc(Cl)cc1)NC1CCCCC1 | 1% | i | -5% | 3% | -6%[57.1 µM] | 13%[57.1 µM]
Cn1c(=O)c2c(nc(Oc3ccccc3)n2Cc2c(Cl)cccc2Cl)n(C)c1=O | -4% | . | . | . | -1% | 6%
Nc1ccc2c(c1)C=C/C2=C\c1ccccc1 | . | . | . | . | -12% | -23%
SMILES | Pin1 inh | Akt phos inh | N370S GC | AT treatment | TrxR1 substrate | rTrxR1 inhibitor
O=S(=O)(NCC(c1ccco1)S(=O)(=O)c1cccs1)c1ccc(F)c(C(F)(F)F)c1 (stereo not given) | 3% | . | . | . | -3%[57.1 µM] | 0.45µM*
COc1cccc(C2C(C(=O)c3cc4cccc(OC)c4o3)=C(O)C(=O)N2c2cc(C)on2)c1OC (stereo not given) | ? | ? | 1% | -8% | 5%[57.1 µM] | 3%
CCOC(=O)C[n+]1cccc(Br)c1 | . | . | . | . | 8% | 27%
O=C(Nc1ccc(F)cc1)C1CCN(c2nc3ccccc3n3cccc23)CC1 | -4% | . | . | . | 3% | 26%
COC(=O)c1ccc(CCc2cc(O)ccc2O)cc1 | 1% | i | . | . | -15% | 56µM*
CC(/C=N/n1c(-c2ccncc2)n[nH]c1=S)=C\c1ccco1 | ? | i | -6% | -12% | -13% | 50µM*
CCOC(=O)N1CCN(Cc2ccccn2)CC1 | 0% | -105%* | 1% | . | -7% | -22%
CC(C)C(=O)Nc1c2c(nc3c1CCC3)CCCC2 | -2% | i | 2% | 12% | -3% | -7%
O=C(Cc1ccc(Cl)cc1)N1CCN(c2ccccc2)CC1 | 2% | i | -9% | 22µM* | 5% | 4%
COc1ccc2ncnc(NCc3cccs3)c2c1-c1ccc2c(c1)OCO2 | -6% | . | . | . | . | .
O=C(/C=C/c1ccco1)N(Cc1cccc(Br)c1)C1CCS(=O)(=O)C1 (stereo not given) | -15% | i | -21% | -14% | 9%[57.1 µM] | 10µM*
CCCCOC(=O)Nc1ccc(OC)cc1S(=O)(=O)N1CCOCC1 | -8% | -110%* | -8% | -1% | 8%[57.1 µM] | 11%[57.1 µM]
COc1ccc(S(=O)(=O)NC2CC3CCC2C3)cc1 (stereo not given) | 0% | i | 0% | 0% | 8% | 45%
O=c1cc(-c2ccc(O)cc2)oc2c(O)c(O)c(O)c(O)c12 | ? | i | -14% | 2% | -15% | 16µM*
CN1C(=O)c2ccccc2Sc2ccc(NC(=O)N3CCN(c4ccccc4F)CC3)cc21 | 2% | . | . | . | 2% | ?
CCC(C)NC(=O)c1ccccc1NC(=O)Nc1ccccc1 (stereo not given) | -7% | i | 3% | 1% | 10%[11.4 µM] | 12%[11.4 µM]
CCOC(=O)c1ccc(-c2ccc(C=O)o2)cc1 | 21% | i | 12% | 10% | 72%[57.1 µM] | ?
COc1ccc(C(O)P(=O)(O)CCc2ccccc2)cc1 (stereo not given) | -4% | -109%* | -2% | -9% | -1% | -7%
CC(=O)CSc1nsc(SCC(C)=O)c1C#N | 14% | i | 1% | 0% | -7% | 71µM*
O=C(/C=C/c1ccccc1)CCN1CCOCC1 | -5% | i | . | . | 1% | 0.56µM*
CCOC(=O)C1=C(COC(=O)c2ccc([N+](=O)[O-])o2)NC(=O)NC1C (stereo not given) | -2% | i | . | 15% | -2% | 28µM*
O=C(CCNS(=O)(=O)c1cccc2nsnc12)NCCC1=CCCCC1 | 0% | -111%* | 4% | 5% | 1% | ?
Cc1ccc(NS(=O)(=O)c2ccc3c(ccn3C)c2)cc1C | 2% | . | . | . | . | .
N#CC(C#N)=Cc1cn(-c2ncc(C(F)(F)F)cc2Cl)c2ccccc12 | 12% | i | 7% | 4% | -15%[57.1 µM] | 16µM*
